APEX1 inh – qHTS Assay for Inhibitors of the Human Apurinic/apyrimidinic Endonuclease 1 (APE1); DNA repair nuclease/redox regulator APEX1 (Homo sapiens), P27695; recombinant APE1, TAMRA/BHQ-2 abasic DNA cleavage fluorescence; Potency, µM (titrated, usually from 65.8 µM), actives largely listed as inhibitors; actives 0.35% (n = 350,000); AID 2517, 2012; also: nearly all actives have a fitted effect of over 55% in size
Target sequence (P27695 whole entry, looked up): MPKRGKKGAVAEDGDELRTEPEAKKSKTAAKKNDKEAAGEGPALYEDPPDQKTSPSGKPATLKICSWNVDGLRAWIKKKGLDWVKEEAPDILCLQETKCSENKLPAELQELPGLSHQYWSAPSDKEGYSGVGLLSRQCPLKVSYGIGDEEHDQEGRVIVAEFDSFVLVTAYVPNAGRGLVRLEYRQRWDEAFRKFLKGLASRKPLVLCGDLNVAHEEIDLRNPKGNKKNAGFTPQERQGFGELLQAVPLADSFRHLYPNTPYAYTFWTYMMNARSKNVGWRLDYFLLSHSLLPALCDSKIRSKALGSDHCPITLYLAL
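Compound pre-exposure to 0.75 nM APE1, 15 min at ambient temperature. Reaction initiated with 50 nM TAMRA/BHQ-2 THF substrate, read immediately in kinetic mode, 525 nm excitation, 598 nm emission.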
BLM helicase inh – qHTS Assay for Inhibitors of Bloom's syndrome helicase (BLM) | Potency, µM (top dose mostly 56.1 µM), most hits filed as inhibitors | actives 0.2% (n = 350,000) | recombinant BLM DNA unwinding, fluorescence dequenching | RecQ-like DNA helicase BLM (Homo sapiens), P54132; also: nearly all actives have a fitted effect of over 35% in size
RECQ1 helicase – qHTS Assay for Inhibitors of RecQ-Like Dna Helicase 1 (RECQ1). ATP-dependent DNA helicase Q1 (Homo sapiens), P46063. RECQ1 DNA unwinding, red fluorescence kinetic read. Potency, µM (series often up to 57.3 µM), actives largely listed as inhibitors. actives 0.54% (n = 240,000). AID 2549, 2010; also: nearly all actives have a fitted effect of over 30% in size
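50 nM RECQ1T1 preincubated 15 min with compound in Tris pH 8.0 buffer with MgCl2, DTT, Tween-20 and 2.5 ug/ml poly(dI-dC); started with 200 nM TAMRA/BHQ-2 forked duplex and 2 mM ATP. Unwinding read as fluorescence (525/598 nm), two reads 2 h apart.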
WRN helicase inh – qHTS for Inhibitors of WRN Helicase | Potency, µM (series often up to 114 µM), usual class: inhibitors | WRN helicase unwinding, fluorescent forked duplex, kinetic | actives 0.46% (n = 360,000) | Bifunctional 3'-5' exonuclease/ATP-dependent helicase WRN (Homo sapiens), Q14191; also: nearly all actives have a fitted effect of over 55% in size
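Screening of the MLSMR collection measured strand separation of a quenched forked DNA duplex (100 nM) by 20 nM WRN with 2 mM ATP, all final. Compounds were preincubated with enzyme 15 min at room temperature.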
L3MBTL1 block – qHTS Assay for the Inhibitors of L3MBTL1. Lethal(3)malignant brain tumor-like protein 1 (Homo sapiens), Q9Y468. Potency, µM (titrated, usually from 57.1 µM), actives largely listed as inhibitors. AlphaScreen L3MBTL1–H3K9me1 peptide binding. AID 485360, 2010. actives 0.66% (n = 230,000); also: nearly all actives have a fitted effect of over 60% in size
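Read-out is AlphaScreen signal from streptavidin donor and nickel chelate acceptor beads (10 ug/mL final each) bridging L3MBTL1 (50 nM) and biotinylated K9-monomethylated H3(1-15) peptide (75 nM), after 30 min compound exposure at room temperature.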
A number is an active result; . = inactive; ? = inconclusive; / = no result shown; [ ] = dose if it differs, or a comment. Only some compounds are listed: those with a hit (about 0.92% of all), similar ones and a draw of the others. Calls follow the shape of the dose curve; as a rule, active = well fitted curve in the direction sought with a large enough effect; inconclusive = small, poorly fitted or top-dose-only effect, or another doubt; inactive = no such curve, though single readings can be large; an effect the other way counts as inactive or inconclusive.

SMILES	APEX1 inh	BLM helicase inh	RECQ1 helicase	WRN helicase inh	L3MBTL1 block
C#CCCCO/N=C1/[C@H]2O[C@@H]2[C@@H](O)[C@H]2[C@H]1CCn1c(=O)n(C)c(=O)n12	.[12.4 µM]	.[12.4 µM]	.[11.5 µM]	/	/
Cc1ccc2nc(/C(C#N)=C\c3ccc(N4CCOCC4)o3)[nH]c2c1	.	.	.	45µM	.
COc1cc(N2C(=O)C=CC2=O)ccc1N1C(=O)C=CC1=O	/	/	/	20µM	/
O=C(C[n+]1ccc(CCSc2ccc(F)cc2)cc1)c1ccccc1	.	.	.	39.8µM	.
COC(=O)c1ccc(NC(=O)CC2C(=O)N(c3cccc(F)c3)C(=O)N2CC(C)C)cc1 (stereo unspecified)	/	.	/	/	/
CC1=NOC(=O)/C1=C\c1ccc(-c2ccc(Br)cc2)o1	.	.	.	?	/
CCOC(=O)C1CCN(Cc2ccc(O)c3ncccc23)CC1	.	.	.	.	28µM
CN(CC1CCCO1)S(=O)(=O)c1ccc(C(=O)Nc2nc(-c3ccccn3)cs2)cc1 (stereo unspecified)	.	.	.	.	31.6µM
Cc1ccn2c(=O)nc(SCC(=O)Nc3cccc4ccccc34)nc2c1	.	/	/	.[11.6 µM]	?
CC(C)(C)OC(=O)C[C@@H]1C/C=C\C[C@H](CC(=O)NCCO)C(=O)N2CCC[C@H]2COC1=O	6.7µM	/	/	.	.
Cc1cccc(C)c1N1C(=O)[C@@H]2C(c3ccccc3Cl)=NO[C@@H]2C1=O	.	.	.	.	.
CCCCSCc1[nH]c(=O)[nH]c1C(=O)CCCCC(=O)OCC	.	.	.	.	.
COC(=O)c1ccccc1NC1=C/C(=N\S(=O)(=O)c2ccc(C(=O)O)cc2)c2ccccc2C1=O	?	20µM	/	?	/
O=C(CSc1nnc2ccccn12)N1CCc2ccccc2C1	.	.	.	.	.
O=C(Nc1ccccc1)C1=C[C@H](c2csc3ccccc23)C[C@H](OCCCCO)O1	.	.	40µM	.	.
CC1Sc2ccc(S(=O)(=O)N3CCC(C(=O)Nc4ccc(Cl)cc4)CC3)cc2NC1=O (stereo unspecified)	.	.	/	79µM	/
CCN1/C(=C/c2ccc3cc(C)ccc3[n+]2CC)Sc2ccc3sccc3c21	/	/	/	.	/
O=C(CCN1CCCC1Cc1ccccc1)c1ccc2c(c1)OCCO2 (stereo unspecified)	.	.	.	56.2µM	/
NCCC[C@@H](CC(=O)N[C@@H]1CCNC[C@H]1C(=O)N[C@H](CC(=O)N[C@@H](CCC(=O)O)CC(=O)O)Cc1ccccc1)NC(=O)C[C@H](CO)NC(=O)[C@@H]1CNCC[C@H]1N	.	22µM	.	/	/
CCc1cc2c(=O)[nH]c(-c3ccccn3)nc2s1	.	.	.	.	?
CCN=C1S/C(=C/c2ccc(-c3ccc(Cl)cc3C(=O)O)o2)C(=O)N1CC	.	.	/	.	/
O=C1C(Nc2ccccc2)=C/C(=N/S(=O)(=O)c2cccs2)c2ccccc21	?	.	.	.	6.31µM
CC1=C(C(=O)OC(C)C)C(c2ccc(Cl)cc2)n2c(s/c(=C\c3ccc(OCC(=O)O)cc3)c2=O)=N1 (stereo unspecified)	6.7µM	.	/	.[11.6 µM]	.
Cc1ccc(S(=O)(=O)NCc2nc3cccnc3n2Cc2ccccc2Cl)c(C)c1	/	.	/	/	/
CC(c1ccccn1)C(C)(O)C(C)c1ccccn1 (stereo unspecified)	/	/	/	.	/
SMILES	APEX1 inh	BLM helicase inh	RECQ1 helicase	WRN helicase inh	L3MBTL1 block
Cc1ccc(SCCc2cc[n+](CC(=O)c3ccccc3)cc2)cc1	.	.	.	.	.
Cc1nc2ccccc2c(=O)n1/N=C/c1cc(Br)ccc1O	.	.	/	.	/
O=C(CSc1nnc(SCc2ccccc2)s1)N/N=C/C=C/c1ccco1	13µM	25µM	22µM	40µM	28µM
Oc1c(Cl)cc(Cl)cc1/C=N/NC(=S)NC1CC2C=CC1C2 (stereo unspecified)	.	.	.	.	32µM
Oc1c(N=Nc2ccccn2)ccc2ccccc12	.	.	.	56µM	11µM
CCN(c1ccc(N=Cc2c(O)n(Cc3ccc(OC)cc3)c(=O)c3ccccc23)cc1)C(C)C	.	.	.	40µM	?
[C-]#[N+][C@H](O[C@@H]1O[C@H](CO)[C@@H](O)[C@H](O)[C@H]1O)c1ccccc1	/	/	/	.	/
COCCCNc1nc(N)c([N+](=O)[O-])c(Nc2cc(OC)ccc2OC)n1	.	.	.	.	.
NC(=S)n1[nH]c(-c2ccc([N+](=O)[O-])cc2)c(N=Nc2cccc([N+](=O)[O-])c2)c1=O	?	17.8µM	.	?	?
O=C1/C(=C\c2c(NCCOCCO)nc3ccccn3c2=O)SC(=S)N1Cc1ccco1	?	.	/	22µM	.
OB(O)c1ccc(B(O)O)cc1	.	.	.	/	/
Cc1ccc(S(=O)(=O)N2CC=C(c3c(C)n(C)c4ccccc34)CC2)cc1	.	.	.	79µM	.
COc1ccc(-c2ccc(/C=N/NC(=O)c3cccnc3)o2)c([N+](=O)[O-])c1	?	.	4µM	.	.
O=C1C2C(C(=O)N1/N=C/c1cc([N+](=O)[O-])c(O)cc1O)C1C=CC2C12CC2 (stereo unspecified)	?	.	?	?	32µM
O=C1c2ccccc2C(=O)C1(O)O	?	/	32µM	/	?
Cc1ccc2[nH]c3ccccc3c(=O)c2c1	.	.	/	.	/
CCC(=O)N1CCCc2cc(S(=O)(=O)NCc3cccs3)ccc21	.	.	.	.	/
COc1cccc([C@H]2Oc3ccc(OC)cc3/C(=N\OC[C@@H](O)[C@@H]3O[C@@H]4OC(C)(C)O[C@@H]4[C@H]3O)[C@@H]2O)c1	.[12.4 µM]	.[12.4 µM]	.[11.5 µM]	/	/
COc1cc2c(cc1CC=C(C)C)C(=O)C[C@@H](c1ccc(O)cc1)O2	.	.	.	/	/
CCn1c(=S)[nH]c2c(=O)n(C)c(=O)n(C)c21	/	/	/	50µM	/
Cc1ccc(S(=O)(=O)N2CCN(C(=O)c3cc4c(s3)CCCC4)CC2)cc1	.	/	/	.	.
COc1cccc(N2C(=O)C(CC(=O)Nc3cccc(F)c3)N(C3CCCC3)C2=O)c1 (stereo unspecified)	/	.	/	/	/
